HCMV inh: human cytomegalovirus inhibition. activity change, negative = inhibition, % at 57.5 µM. 410,000 compounds, 4.5% hits. AID 1259415. HFF cells, HCMV-luciferase reporter, 72 h; stronger effect = lower value; in the data active means activity change below about -60%; inconclusive means no clear call, values can overlap the other calls; inactive means above about -39%
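Cell-based, HFFs, 1000 cells/well, 16 h 37C; cpds in DMSO + HCMV-luc, MOI 1 PFU/cell; 72 h 37C; OneGlo luminescence after 5 min RT; norm. to buffer vs Salinomycin 10uM.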
FMDV antiviral: antivirals against foot and mouth disease virus; Potency, µM (titrated, usually from 57.9 µM), for inactives: at the top dose activity change, negative = inhibition, usual class: inhibitors; 410,000 compounds, 1.2% hits; FMDV antiviral cell-based qHTS; calls by dose curve; tested in HEK293T cells; further: read-out not given here; potency means the concentration at half of the fitted maximal effect; nearly all actives have a fitted effect of over 45% in size
Giardia FBPA inh: blocks Giardia fructose-bisphosphate aldolase activity; purified Giardia FBPA; Potency, µM (titrated, usually from 59.6 µM), for the others: at the highest dose activity, negative = inhibition, usual class: inhibitors; 290,000 compounds, 0.71% hits; further: potency means the concentration at half of the fitted maximal effect; nearly all actives have a fitted effect of over 55% in size
Target sequence (A8B2U2 whole entry, looked up): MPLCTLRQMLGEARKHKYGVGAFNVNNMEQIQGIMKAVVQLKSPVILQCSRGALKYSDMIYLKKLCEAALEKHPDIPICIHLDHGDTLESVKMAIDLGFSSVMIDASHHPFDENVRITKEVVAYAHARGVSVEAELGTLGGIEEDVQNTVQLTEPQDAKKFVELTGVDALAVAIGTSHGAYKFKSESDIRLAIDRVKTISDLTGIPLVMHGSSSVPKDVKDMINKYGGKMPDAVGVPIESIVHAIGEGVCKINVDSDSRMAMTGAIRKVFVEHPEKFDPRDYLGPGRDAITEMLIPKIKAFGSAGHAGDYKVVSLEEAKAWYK
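40 nM FBPA preincubated 10 min at RT with compound (up to 57.5 uM final), then substrate plus GAPDH/TPI/NAD/arsenate coupling and diaphorase/resazurin added. Fluorescence read after 20 min at RT, 525/598 nm.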
Lassa entry inh: blocks Lassa virus binding to or entry into cells | Lassa virus pseudotype entry inhibition, cell reporter | Potency, µM (titrated, usually from 37.9 µM), for inactives: at the top dose activity change, negative = inhibition, usual class: inhibitors | 300,000 compounds, 1.2% hits | AID 540256; calls by dose curve; tested in HEK293 cells; further: potency means the concentration at half of the fitted maximal effect; nearly all actives have a fitted effect of over 50% in size
HCV inh: blocks hepatitis C virus | Huh7.5.1 HCVcc-Cre infection, luciferase reporter, 44 h | Potency, µM (series often up to 41.8 µM), without a hit: at the top dose activity change, negative = inhibition, hits mostly inhibitors | 340,000 compounds, 3.4% hits; further: potency means the concentration at half of the fitted maximal effect
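Compounds are dispensed onto cells plated 4 h earlier at 1,000 per well, with HCVcc-Cre virus (about 0.5 moi) added next. Following 44 h of culture, luminescent signal is measured for 15 sec after 15 min with substrate at room temperature.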
Marburg entry inh: inhibitors of Marburg virus binding or cell entry; Potency, µM (doses to about 37.8 µM), without a hit: at the top dose activity change, negative = inhibition, usual class: inhibitors; AID 540276; Marburg virus pseudotyped entry inhibition, cell reporter; 300,000 compounds, 1.8% hits; calls by dose curve; tested in HEK293 cells; further: potency means the concentration at half of the fitted maximal effect
An asterisk follows results filed as active; [ ] = remark or other dose. A selection: hits, their analogues and other compounds. The true share with any hit is near 8.3%. Unless noted, the call rests on the fitted dose curve; in most records, active means well fitted curve in the direction sought with a large enough effect; inconclusive means small, poorly fitted or top-dose-only effect, or another doubt; inactive means no such curve, though single readings can be large; an effect the other way counts as inactive or inconclusive. On the % scale 0 is the no-effect control and ±100 the full control effect.

What do the screens show for `C[C@H](CO)N1C[C@H](C)[C@@H](CN(C)C(=O)Nc2ccc(C(F)(F)F)cc2)Oc2ccc(NS(=O)(=O)c3ccc(F)cc3)cc2C1=O`?
HCMV inh: -32.7; FMDV antiviral: -7.0%; HCV inh: -21.7%

Results for Cc1cc(C(=O)Nc2ccccc2-c2nc(CNC(=O)c3sc(C)nc3C)c(C)o2)c(C)o1 ?
FMDV antiviral: 0.6%

How did O=C1Nc2ccccc2/C1=C/C(=O)c1cccs1 do in these assays?
HCMV inh: -95.0*; FMDV antiviral: 22.4µM*; Giardia FBPA inh: -17.9%; Lassa entry inh: -14.6%; HCV inh: inconclusive; Marburg entry inh: inconclusive

How did O=C(NN=C1CCCC1)c1[nH]c2ccc(Cl)cc2c1-c1ccccc1 do in these assays?
HCMV inh: -92.1*; FMDV antiviral: -10.4%; Giardia FBPA inh: -16.6%; Lassa entry inh: inconclusive; HCV inh: 1.1%; Marburg entry inh: inconclusive

Results for C=C(c1ccccc1)c1ccc(N(C)C)cc1 ?
HCMV inh: 38.1; FMDV antiviral: 8.1%; Giardia FBPA inh: -3.2%; Lassa entry inh: 16.7%[46.1 µM]; HCV inh: 9.9%; Marburg entry inh: -19.0%[46.1 µM]

How did CC(C)CCNC(=O)C(c1ccc(O)cc1)N(Cc1cccs1)C(=O)C1COc2ccccc2O1 (stereo unspecified) do in these assays?
HCMV inh: -93.6*; FMDV antiviral: inconclusive; Giardia FBPA inh: -6.2%; Lassa entry inh: 16.4µM*; HCV inh: 12.6µM*; Marburg entry inh: inconclusive

Results for CC(C)(C)c1ccc(C(=O)O/N=C(\N)c2ccccc2)cc1 ?
HCMV inh: -93.9*; FMDV antiviral: 0.708µM*; Giardia FBPA inh: -1.0%; HCV inh: inconclusive

How did CCC(Nc1ccc(-c2nc(-c3cccnc3)no2)cc1[N+](=O)[O-])c1ccccc1 (stereo unspecified) do in these assays?
HCMV inh: -21.1; FMDV antiviral: 0.0%; Lassa entry inh: -12.0%[46.1 µM]; Marburg entry inh: -0.7%[46.1 µM]

What do the screens show for `CCOc1ccccc1/C=N/NC(=O)c1c(C)nc2ccc(Br)cn12`?
HCMV inh: 6.7; FMDV antiviral: inconclusive; Giardia FBPA inh: -23.0%; HCV inh: -22.4%

How did Cc1onc(-c2ccccc2)c1-c1ccnn1S(=O)(=O)c1ccc(Cl)cc1 do in these assays?
HCMV inh: 0.0; FMDV antiviral: -25.6%; Giardia FBPA inh: -13.6%; Lassa entry inh: -11.4%; HCV inh: -23.6%; Marburg entry inh: 10.7%[14.2 µM]

What do the screens show for `Cc1ccc(C(=O)Nc2nccc(-c3cccs3)n2)cc1`?
HCMV inh: -5.7; FMDV antiviral: 26.1%; Giardia FBPA inh: -11.5%; Lassa entry inh: -1.2%; HCV inh: 1.2%; Marburg entry inh: 18.7%

What do the screens show for `CC(C)C[C@H]1COc2cc(NCc3ccc(Cl)c(Cl)c3)ccc2S(=O)(=O)N1`?
HCMV inh: -13.0

What do the screens show for `O=C(NCc1cccc(Cl)c1)C1CCCN(c2ncnc3c2nc2n3CCCCC2)C1` (stereo unspecified)?
HCMV inh: -66.7*; FMDV antiviral: -21.9%; Giardia FBPA inh: -1.2%; Lassa entry inh: inconclusive; HCV inh: inconclusive; Marburg entry inh: inconclusive

What do the screens show for `C#CCN(C[C@@H]1[C@@H](OC(=O)NCc2ccc(OC)c(OC)c2)[C@@H](OC(=O)NCc2ccc(OC)c(OC)c2)Cn2c(=O)ccc(=O)n21)S(=O)(=O)c1ccc(C)cc1`?
HCMV inh: -107.3*; FMDV antiviral: inconclusive

What do the screens show for `CC(C)C[C@H]1CNC(=S)N1C[C@H]1CCCN1C[C@H](Cc1ccc(O)cc1)N1C[C@H](CC(C)C)N(CC2CCCCCC2)C1=S`?
HCMV inh: inconclusive; FMDV antiviral: -22.8%

Results for CN(C)S(=O)(=O)c1ccc(Cl)c(C(=O)Nc2cccc([N+](=O)[O-])c2)c1 ?
HCMV inh: -64.9*; FMDV antiviral: inconclusive; Giardia FBPA inh: -0.8%; HCV inh: 11.2µM*

Results for CCN(CC)CCN1CCn2c3c(c4cc(C)ccc42)CCCC31 (stereo unspecified) ?
HCMV inh: inconclusive; FMDV antiviral: -15.3%; Giardia FBPA inh: -23.6%; Lassa entry inh: inconclusive; HCV inh: 8.91µM*; Marburg entry inh: inconclusive

How did Cc1ccc(S(=O)(=O)ON2C(=O)c3ccccc3C2=O)c(C)c1 do in these assays?
HCMV inh: -70.6*; FMDV antiviral: inconclusive; Giardia FBPA inh: -8.7%; Lassa entry inh: inconclusive; HCV inh: 9.0%; Marburg entry inh: inconclusive

Results for COc1ccc(C2CC(c3ccccc3)Oc3ccc(C(C)(C)C)cc32)cc1 (stereo unspecified) ?
Giardia FBPA inh: 2.0%

What do the screens show for `Cc1c(Cl)cccc1Nc1sc(C(=O)c2ccccc2)c(N)c1S(=O)(=O)c1ccccc1`?
HCMV inh: -2.9; FMDV antiviral: 6.0%; Lassa entry inh: inconclusive; Marburg entry inh: inconclusive

Results for N[C@](CC1c2ccccc2Oc2ccccc21)(C(=O)O)[C@H]1C[C@@H]1C(=O)O ?
FMDV antiviral: -12.7%

What do the screens show for `COc1cccc(/C=C/C(=O)NCc2ccc(S(N)(=O)=O)cc2)c1`?
HCMV inh: 25.0; FMDV antiviral: 5.1%; Giardia FBPA inh: -0.1%; Lassa entry inh: 4.0%; HCV inh: 10µM*; Marburg entry inh: -6.9%[46.1 µM]

What do the screens show for `CCC(C)NC(=O)CSc1c2c(nc3ccccc13)CCCC2` (stereo unspecified)?
HCMV inh: 65.8; FMDV antiviral: 25.1µM*; Giardia FBPA inh: 0.2%; Lassa entry inh: -25.7%; HCV inh: inconclusive; Marburg entry inh: inconclusive

Results for COc1ccc(Br)cc1CN(C)C(C)C(=O)Nc1cc([N+](=O)[O-])ccc1OC (stereo unspecified) ?
HCMV inh: 25.3; FMDV antiviral: -29.9%; Giardia FBPA inh: 0.0%; Lassa entry inh: -1.6%; HCV inh: inconclusive; Marburg entry inh: 14.1µM*

Results for c1ccc(C(c2ccccn2)c2ccccn2)cc1 ?
HCMV inh: -27.5; FMDV antiviral: -20.9%; Giardia FBPA inh: 7.6%; Lassa entry inh: 17.5%; HCV inh: 0.4%; Marburg entry inh: 13.1%

What do the screens show for `Cc1ccc(C(C)C)c(OCC(=O)Nc2sc3c(c2C#N)CC(C)(C)NC3(C)C)c1`?
FMDV antiviral: inconclusive; Giardia FBPA inh: 10.0%; Lassa entry inh: -19.0%; HCV inh: inconclusive; Marburg entry inh: inconclusive

What do the screens show for `CSc1ccccc1NC(=O)COc1ccc(Cl)cc1Cl`?
HCMV inh: inconclusive; FMDV antiviral: -1.6%; Giardia FBPA inh: 3.4%; Lassa entry inh: 19.1%; HCV inh: inconclusive; Marburg entry inh: inconclusive

What do the screens show for `CC(=O)Nc1ccc(S(=O)(=O)Nc2cc(-c3cn4ccccc4n3)ccc2C)cc1`?
HCMV inh: 19.4; FMDV antiviral: 6.3%; Lassa entry inh: inconclusive; Marburg entry inh: 3.9%[46.1 µM]

Results for Cc1nc2sc(-c3ccccc3)cc2c(=O)n1N ?
HCMV inh: 0.0; FMDV antiviral: 39.8µM*; Giardia FBPA inh: 2.4%; HCV inh: -22.7%

How did CC1=C(C(=O)Nc2ccccc2Br)C2(CCC(C)CC2)OC1=O (stereo unspecified) do in these assays?
HCMV inh: -15.5; FMDV antiviral: -20.1%; Lassa entry inh: 12.7%[46.1 µM]; Marburg entry inh: 5.2%[46.1 µM]

Assay outcomes deposited in PubChem BioAssay by National Center for Advancing Translational Sciences (NCATS).
